# Assay results published in the supplement of paper PMC10338343.
# ± gives the standard deviation.
# Tested on: MILI (PIWIL2) piRISC loaded with piRNA #1 (26 nt)
# Assay: pre-steady-state target cleavage rate (min^-1); guide: piRNA #1 5'p-UGAGGUAGUAGGUUGUAUAGUAUCCA; MIWI and MILI are mouse PIWI proteins and EfPiwi is from a freshwater sponge; tags in brackets are library labels; higher = faster piRNA-guided slicing of the target
# Conditions: auxiliary factor: 500 nM mouse GTSF1
# Method: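 Cleave-'n-Seq: a library of target RNAs (target site embedded in constant flanks, ACAGCATTCCGCGTTAGTGATATCCG... 5' flank; DNA-blocked outside the site) at 0.1 nM was incubated with 1 nM active mouse MILI or MIWI piRISC (synthetic 5'-monophosphorylated piRNA guide) with or without 500 nM mouse GTSF1 at 33 °C for 1 min to 16 h. Uncleaved targets were sequenced and normalised to non-target controls, and the pooled three trials were fitted to a burst-and-steady-state model to give the pre-steady-state cleavage rate (min^-1; k3 is constrained to at most 1e-4). Sequence is the target site only; target names encode pairing extent (gX:gY) and contiguous / 1-mismatch / 2-mismatch / bulge geometry. Fits with R² ≤ 0 are excluded.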
row,Sequence,pre-steady-state target cleavage rate
1,GGAGAGGAUACUAUACAACCUAACUACCUCA,0.0231 ± 0.0035
2,GGAGUGGAUACCUAUACAACCUACUACCUCA,0.0993 ± 0.019
3,GGAGACCUUACUAUACAACCUACUACCUUA,0.174 ± 0.019
4,GGAGUGGAUUCUAUACAACGUACUACCUCA,0.0287 ± 0.0031
5,GGAGACCUAUGAAUACAUCCUACUACCACA,0.0133 ± 0.0041
6,GGAGACCUAUGUAUACAACCAUACUACCUCA,0.00475 ± 0.0025
7,GGAGAGGAUUCUAUACAUCCUACUACCUCA,0.263 ± 0.013
8,GGAGAGGAUACAAUACAACGUACUACCUCA,0.0139 ± 0.003
9,GGAGACCUAUCUAUACAACGAACUACCUCA,0.00423 ± 0.0023
10,GGAGACCUAUGAAUACAUCCUACUACCUCA,0.012 ± 0.0031
11,GGAGACCUAUGAAUUCAACCUACUACCUCA,0.00274 ± 0.0019
12,GGAGACCAUACAUACAACCUACUACCUCA,0.119 ± 0.023
13,GGAGACCAAACAAUACAACCUACUACCUCA,0.0678 ± 0.024
14,GGAGACCUUACAAAACAACCUACUACCUCA,0.00897 ± 0.0036
15,GGAGACCAUACUUUACAACCUUCUACCUCA,0.0105 ± 0.0033
16,GGAGUGGAUAUAUACAACCUACUACCUCA,0.152 ± 0.01
17,GGAGACGAUACAAUACAACCUACUACGUCA,0.102 ± 0.015
18,GGAGACCUAUGAUUACUACCUACAACCUCA,0.00398 ± 0.0024
19,GGAGACCUUACUAUACAUCCUACUACGUCA,0.141 ± 0.022
20,GGAGACCUAUGUUAUCAACCUACUACCUCA,0.0125 ± 0.0029

row,Sequence,pre-steady-state target cleavage rate
1,GGAGACGAUACUAUACAACCUACUACGUGA,0.0822 ± 0.021
2,GGAGAGAUACUAUACAACCUACUACCUCA,0.202 ± 0.017
3,GGAGACGAUACAAUACAACCUACAACCUCA,0.152 ± 0.018
4,GGAGACCUAUCUAUACUUCCUACUACCUCA,0.054 ± 0.013
5,GGAGACCUAUGAUAACAACCUACUCACCUCA,0.00465 ± 0.0027
6,GGAGACCAUUCUAUACAAGCUACUACCUCA,0.254 ± 0.018
7,GGAGACCUUUCUAUACAACCUACUACCUCA,0.0895 ± 0.0097
8,GGAGAGGAUACUAUACAACCUCCUACCUCA,0.0496 ± 0.0063
9,GGAGACCUAACUAUCAACCUACUACCUCA,0.0603 ± 0.014
10,GGAGACGAUACUAUACAACCUUCUACCACA,0.00864 ± 0.0028
11,GGAGAGGAUACUAUACAACCUACAACCACA,0.00451 ± 0.0037
12,GGAGACCUUAGUUUACAACCUACUACCUCA,0.0381 ± 0.012
13,GGAGACCAUACUGUACAACCUACUACCUCA,0.079 ± 0.012
14,GGAGAGGAUAGAUUACAACCUACUACCUCA,0.0529 ± 0.0086
15,GGAGAGCAUACUAUACAACCUACUACCACA,0.158 ± 0.018
16,GGAGACGAUACUAAACAACCUACUACCUGA,0.124 ± 0.02
17,GGAGACCUUAGUAUUCAACCUACUACCUCA,0.089 ± 0.011
18,GGAGACCAUACUAUACAACCUACUACUCUCA,0.331 ± 0.028
19,GGAGACGAUACUAUUCAACCUACUAGCUCA,0.0651 ± 0.01
20,GGAGACCAUACUAUACAACGUACUACGUCA,0.0148 ± 0.0053
